Bioassay records: PubChem BioAssay, several laboratories
GluA2 TARP mod – modulators of GluA2-stargazin AMPA receptor complexes, primary screen, cell-based, membrane potential dye; HEK293 GluA2+stargazin, membrane potential dye (FDSS), glutamate EC50; hits were called plate by plate, in both directions; calls only at 30 µM; hit rate 3.5% among 40,000; AID 1259245, 2017;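 active = any of four per-well response measures lying three or more SD from its plate-wide compound average, in either direction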
Target sequence (O88602 whole entry, looked up): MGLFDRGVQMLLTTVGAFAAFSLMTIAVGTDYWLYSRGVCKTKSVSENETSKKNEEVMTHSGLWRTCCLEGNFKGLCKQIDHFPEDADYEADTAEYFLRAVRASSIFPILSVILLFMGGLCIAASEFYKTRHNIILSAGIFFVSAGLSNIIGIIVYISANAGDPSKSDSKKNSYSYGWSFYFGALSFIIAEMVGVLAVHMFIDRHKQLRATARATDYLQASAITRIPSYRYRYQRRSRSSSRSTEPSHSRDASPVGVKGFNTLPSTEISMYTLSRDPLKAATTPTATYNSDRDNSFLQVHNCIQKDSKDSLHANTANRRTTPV
Target sequence (P19491 whole entry, looked up): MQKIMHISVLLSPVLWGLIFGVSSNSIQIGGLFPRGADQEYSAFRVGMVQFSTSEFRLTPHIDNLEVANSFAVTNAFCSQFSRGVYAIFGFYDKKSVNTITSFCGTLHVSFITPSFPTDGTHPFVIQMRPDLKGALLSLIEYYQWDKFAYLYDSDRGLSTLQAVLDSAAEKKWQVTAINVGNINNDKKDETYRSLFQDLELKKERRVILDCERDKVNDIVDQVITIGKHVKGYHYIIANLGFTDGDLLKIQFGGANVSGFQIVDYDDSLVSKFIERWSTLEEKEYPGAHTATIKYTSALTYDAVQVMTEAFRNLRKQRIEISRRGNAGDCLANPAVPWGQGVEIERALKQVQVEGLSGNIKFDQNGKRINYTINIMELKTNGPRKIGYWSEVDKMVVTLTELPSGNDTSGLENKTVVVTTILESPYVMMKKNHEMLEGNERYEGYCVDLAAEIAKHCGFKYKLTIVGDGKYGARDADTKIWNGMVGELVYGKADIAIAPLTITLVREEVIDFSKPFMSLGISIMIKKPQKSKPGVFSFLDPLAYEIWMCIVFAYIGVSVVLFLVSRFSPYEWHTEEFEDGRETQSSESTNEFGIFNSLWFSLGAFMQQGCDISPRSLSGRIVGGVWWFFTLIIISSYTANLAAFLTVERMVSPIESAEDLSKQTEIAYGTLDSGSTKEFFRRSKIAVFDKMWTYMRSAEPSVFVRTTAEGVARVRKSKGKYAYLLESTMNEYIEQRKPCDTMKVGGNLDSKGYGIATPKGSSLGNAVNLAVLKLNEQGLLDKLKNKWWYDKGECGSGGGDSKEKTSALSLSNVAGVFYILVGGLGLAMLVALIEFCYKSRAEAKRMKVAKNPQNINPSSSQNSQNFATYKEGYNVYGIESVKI
GIRK2 activator – activators of NPY4-receptor-primed GIRK2 channels, summary, cell-based, HEK293, thallium flux; HEK293 GIRK2/NPY4 cells, thallium flux fluorescence; AID 1259324, 2017; G protein-activated inward rectifier potassium channel 2 (Homo sapiens), P48051; activation (% efficacy), % for hits at 37.5 µM; 34,000 tested, under 10 active;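 active = primary screen hit, no activity in plain HEK293 cells, and in GIRK2-only cells above 5% efficacy rising with concentration; inactive = the rest, including fluorescent compounds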;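 also: efficacy is normalized control-subtracted fluorescence 15 s after thallium addition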
Active calls of the source: *; i = inactive; / = not tested or not shown; + = active, no number. The entries come from a sample that favours hits as a whole.

SMILES	GluA2 TARP mod	GIRK2 activator
CCc1ccc(NCc2cc3cc4c(cc3n(CC(=O)Nc3cc(C)ccc3C)c2=O)OCCO4)cc1	i	i
C=CCn1c(=O)c2c(nc(N=Nc3c(O)[nH]c4ccccc34)n2C)n(C)c1=O	i	/
COc1ccc(N2C(=O)CN(Cc3ccc4c(c3)OCO4)C3CS(=O)(=O)CC32)cc1 (stereo not given)	i	i
CCOc1cccc2sc(N(Cc3ccccn3)C(=O)c3nn(C)cc3C)nc12	+	i
COc1cccc(S(=O)(=O)NCCC(O)C2CC2)c1 (stereo not given)	+	i
O=C(C1COCC(=O)N1Cc1ccccc1)N1CCN(c2cccc(Cl)c2)CC1 (stereo not given)	+	i
O=C(Nc1ccccc1Cl)c1ccc(=O)n(Cc2ccccc2F)c1	i	i
COc1cccc(C(=O)Nc2ccc3c(c2)N(C(=O)c2ccco2)CC3)c1OC	i	i
Cc1cccnc1NC(=O)c1ccc(=O)n(Cc2cccc([N+](=O)[O-])c2)c1	+	i
COc1ccc(Br)c(C(=O)NCC2CCN(C(=O)/C=C/c3ccco3)CC2)c1	i	i
Cc1ccc(S(=O)(=O)N2CCCCC2CC(=O)NC2CCCCCC2)cc1 (stereo not given)	+	/
COc1ccc(S(=O)(=O)N2CCCc3cc(NC(=O)Cc4cccc5ccccc45)ccc32)cc1	i	/
CSc1ncccc1C(=O)N1CCC(CNC(=O)c2cc(Cl)cc(Cl)c2)CC1	i	i
COc1ccc(OC)c2sc(N(CCN3CCOCC3)C(=O)/C=C/c3ccc([N+](=O)[O-])cc3)nc12	i	i
Cc1ccc(S(=O)(=O)Nc2ccc3c(c2)N(S(C)(=O)=O)CCC3)cc1C	i	/
COc1ccc(C(=O)C2C(=O)N(c3ccccc3)N=C2C)cc1OC (stereo not given)	i	i
Cc1ccc(-n2ncc3c(=O)n(CC(=O)N4CCCC4)cnc32)c(C)c1	i	/
COc1cccc(C(=O)Nc2ccc3nc(C)n(-c4ccc(C)cc4)c(=O)c3c2)c1	i	/
CC(C)c1nc(-c2ccc(N3CCN(C(=O)c4ccc(Cl)cc4Cl)CC3)nc2)no1	i	i
COc1cc(-c2noc(C3CCN(S(=O)(=O)c4cccs4)CC3)n2)cc(OC)c1OC	/	i
Cc1ccnc(NC(=O)Cc2cc(-c3ccccc3F)on2)c1	+	i
COc1ccc(NC(=O)CSc2nc(-c3ccc(C)cc3)c3ccccc3n2)c(OC)c1	+	i
CC1CCCCN1C(=O)CSc1nc(-c2ccccc2)[nH]c1S(=O)(=O)c1ccccc1 (stereo not given)	+	i
COc1ccc(OCC(=O)Nc2ccc3c(c2)N(CCC(C)C)C(=O)C(C)(C)CO3)cc1	i	/
COCCn1c(=O)c2c(nc3n2CC(C)CN3c2ccc(Br)cc2)n(C)c1=O (stereo not given)	+	/
SMILES	GluA2 TARP mod	GIRK2 activator
CC1=NN(c2ccccc2)C(=O)C1C(=O)c1sc(-c2ccccc2)nc1C (stereo not given)	i	i
O=C(NCCOc1ccc(F)cc1)c1ccccc1Cl	i	i
Cc1nc(NCCNC(=O)Nc2ccc(C)c(F)c2)cc(-n2cccn2)n1	i	i
Cn1c(=O)c2c(nc(N3CCOCC3)n2CCSc2nc3ccccc3s2)n(C)c1=O	i	/
COc1cc(C(=O)Nc2ccc(N3CCCC3=O)c(C)c2)cc(OC)c1OC	i	/
COc1ccc(CNC(=O)Cn2nc3c(c2NC(=O)c2ccc(C)c(C)c2)CSC3)cc1	i	i
COc1cccc(CCNC(=O)Cc2csc(Nc3ccc(S(C)(=O)=O)cc3)n2)c1	i	i
COc1ccc(Cc2nc3ccccc3n2CC(=O)N2CCCCCC2)cc1OC	i	i
c1coc(CNc2nc(N3CCOCC3)nc(N3CCOCC3)n2)c1	i	i
COc1ccc(/C=C2\Oc3c4c(cc(C)c3C2=O)OCN(C2CC2)C4)cc1OC	i	i
CC(C)(C)c1cc(NCCCn2ccnc2)n2ncc(-c3ccccc3)c2n1	i	i
Nc1nc(SCC(=O)Nc2ccccc2)ncc1S(=O)(=O)c1ccc(Cl)s1	+	i
COc1ccc(Cl)cc1NC(=O)CN1CCC(c2cccs2)CC1	/	i
COc1cccc(NC(=O)Cn2cccc(-c3nc(-c4ccc(Br)cc4)no3)c2=O)c1	+	i
CCOc1nn(CC)cc1-c1nnc(SCC(=O)N(C)c2ccccc2)n1C	i	i
CN(Cc1nc2ccccc2n1Cc1cccc(Cl)c1)C(=O)c1ccco1	/	i
O=C(CCCn1nc(-c2ccc(Cl)cc2)ccc1=O)Nc1ccc2c(c1)OCCO2	+	i
O=C(Nc1cccc([N+](=O)[O-])c1)c1ccc(=O)[nH]n1	i	i
C=CCN1CC(c2nc3ccccc3n2Cc2ccc(Cl)c(Cl)c2)CC1=O (stereo not given)	i	/
C=CCN1CC(c2nc3ccccc3n2Cc2c(Cl)cccc2Cl)CC1=O (stereo not given)	+	/
CCOC(=O)CC(N)c1ccc(OC)c2ccccc12 (stereo not given)	i	/
COc1ccccc1-c1nnc(NC(=O)Cc2ccc(SC)cc2)o1	i	/
COc1ccccc1CNC(=O)Cc1c(C)[nH]c(=O)[nH]c1=O	i	i
COCCn1nc(-c2ccc3c(c2)OCO3)ccc1=O	+	i
CCCCCCCCCn1c(N2CCNCC2)nc2c1c(=O)[nH]c(=O)n2C	+	9.0%*
SMILES	GluA2 TARP mod	GIRK2 activator
O=C(NCc1cccs1)NCC1CCN(C(=O)c2cc3ccccc3o2)CC1	i	i
CSc1ccc(-c2noc(CSc3nc4ccccc4c(=O)n3Cc3ccco3)n2)cc1	i	/
O=C(COc1ccccc1)NCCOc1ccc2nnc(-c3cccc(F)c3)n2n1	i	/
Cc1ccc(NC(=O)C(=O)NCC2CCN(C)CC2)cc1	i	i
COc1ccc(S(=O)(=O)N2CCN=C2SCc2ccccc2C)cc1	i	/
CN1CCN(NC(=O)C(=O)Nc2ccc3c(c2)OCCO3)CC1	+	/
CC1CCN(CC(O)COCCOc2ccc(Br)cc2)CC1 (stereo not given)	+	i
O=C(CCCn1nc(-c2ccccc2)ccc1=O)Nc1ccc2c(c1)OCCO2	/	i
Cc1ccc(-c2cc(C(F)F)n3ncc(C(=O)n4c(C)nc5ccccc54)c3n2)cc1	i	/
Cc1cccc(Nc2ccc(N3CCN(S(=O)(=O)N(C)C)CC3)nn2)n1	+	i
CC(C)CCNC(=O)CCc1csc(NC(=O)c2ccc[nH]c2=O)n1	i	/
CCCN1C(=O)NC2(CCN(C(=O)Nc3cccc(C(F)(F)F)c3)CC2)C1=O	i	i
CCOc1ccccc1C(=O)NCC1CCN(c2ncccn2)CC1	+	i
N#Cc1ccc(Cl)cc1NC(=O)C(=O)NCc1ccc2c(c1)OCO2	i	/
COc1ccc(-c2ccc(=O)n(CCNS(=O)(=O)c3ccc(OC)cc3OC)n2)cc1	i	/
Cc1cccc(C(=O)N=C2SC3CS(=O)(=O)CC3N2c2ccc(F)cc2)c1 (stereo not given)	i	/
CCOc1ccc(OCCNC(=O)Cc2cccc3ccccc23)cc1	i	i
CCOc1ccc2ccccc2c1C(=O)NC1CCCC(O)C1 (stereo not given)	+	i
